Assay results: the supplement of paper PMC12632987
Residue numbers refer to the chain shown, from its start.

B1: GBRAPL2_0_7191 (protein)
chain: YEEELKKISELPIEEFAKRGVELVERAAKDPSLTLEELEELAERVIELLIEKVKEEKTEEAEEIYVEAADRIREILLKIDPNLAADVATEAGAGLYEIES
B2: GBRAPL2_0_7192 (protein)
chain: YEERLEEISKLPIEEFAKEAVRIVEEAAKDPSLSLEELEEIALRAIRLLYEKVKEEKTEEAEDIYVEAADRIREILKKIDPNLAAYVATEAGALLYEWES
B3: GBRAPL2_0_7193 (protein)
chain: IEERIEKMKELSIEEAVKEGIEIVEEVMKDPSFTDEEKVEIAERVVDIVAEKAKEEKTEEALDLAVEFARKVREILEKISPEDAAYVETRMGAELMEIES
B4: GBRAPL2_0_7194 (protein)
chain: IEERIEELKKLSIEEAVKEGIRLVKEVKEDESFSKEEIVEIAERVAKIVAEKAKEEKTEEALDLAWKFADEVREILKEIDPNDAAYVESEIGSELMEIES
B5: GBRAPL2_0_7195 (protein)
chain: VEEEIERISELPIEEAAEEGVRLVERVVADPSFTDEEKVEVALRVVDILAKKVKEEKTEEAEDIYVEALDEIRKLLLSVGPELANYVYAEGGSELMEIES
B6: GBRAPL2_0_7196 (protein)
chain: YLERIEKMKKLSPEEAYKEAKKLVEELAKDESISPEELEKILEAILEMMAEFVKKTKKEEMEKKFDEIADLAVEAAAKKDPNLAAYIASYAGSLRVEVES
B7: GBRAPL2_0_7197 (protein)
chain: YLKEIEEMKKLSPEEAFEKAKELVKKLAEDKTISPEELEKILEAILELAAEIVKKTKEEKMEEKFDELADLAVKAAAKKDPNLAAYIASYAGSLRYEVES
B8: GBRAPL2_0_7198 (protein)
chain: YLERIEKAKELSPEETFKALKEIVKELAEDDSISLEELEEILEKIVELAAEKVKETKKEEDLEKFDEIVDLATEAAAKRDPNLAAYIDTYGGSLLIEVEE
B9: GBRAPL2_0_7199 (protein)
chain: YLEEIEKAKELSPEEAFEKLEKLVKELAEDDSISLEELEEILEAIIELAAEKVKETKREEDLEKFDRIVDLAAEAAAKRDPNLAAYIRTYGGSLLIEVEE
B10: GBRAPL2_0_7200 (protein)
chain: B8 chain with R4E, T16A, A19K, I23L, V46I, K58S, E63K, N82L
B11: GBRAPL2_0_7201 (protein)
chain: YLEEIEKAKKLSPEEAFKKLKELVKKLAEDDSISLEELEEILEKILKLAAEKVKKTKKEEDLEKFEEIVDLATEAAAKRDPLLAAYIDTYGGSLLIEVEE
B12: GBRAPL2_0_7202 (protein)
chain: YLEEIEKAKELSPEELFKKLKELVEKLAEDDSISPEEKEEILLKIVELAAEKVKETKTEEDEKKFEEIVELAVKVAEKIDPNLAAYIRTHAGSLLYENES
B13: GBRAPL2_0_7203 (protein)
chain: YLEEIEKAKSLSPEELFKKLKELVKKLAEDKSISPEEKEEILEAIIKLAGEKVKETKTEETEKQFDEIVELAVEVAEKIDPNLAAYIRTLAGSLLYENES
B14: GBRAPL2_0_7204 (protein)
chain: YLEKIEKAKSLSPKELFEALKKLVKELAKDKSVSPEEKEEILEAIIKLAAERVKETKTEEDEKAFEEIVKEAVKVAEKIDPNLAAYVRTYAGSLLYEIES
B15: GBRAPL2_0_7205 (protein)
chain: YEEEIEKAKELSPEELFKALKELVKKLKEDDSISLEELEEILLRILELAAEKVKEVKTEEAEEAFDELVELAVEAMKKRDPNMANYIETYGGSLLYEIES
B16: GBRAPL2_0_7206 (protein)
chain: YEAEIEAAKKLTPEEAFKKLKELVKKLAKDTSLSKEELEKILEAIIDLAYEIYKKEKTEEAEEAFDEIVDLAVEAAAKRDPNLAAYIATYGGSKIMEAES
B17: GBRAPL2_0_7207 (protein)
chain: YEKEIEKAKTLTPEEAFKALKKLVKKLAKDKSVSKEELEALLEAILDLAYEIMAKEKTEEAEKAFDEIAEEATKAAAKRDPNLAAYIASYAGSLLMEYES
B18: GBRAPL2_0_7208 (protein)
chain: YKERIEEAKKLSPEEAYKALKELVKEIAEDKSISAEEREEILEEIIELAYEIYKKEKTEEAEKAFDEIVDLAVKAAAKVDPNLAAYIASFGGSLIMEAES
B19: GBRAPL2_0_7209 (protein)
chain: YKERIEEAKKLSPEEAFKALKKLVKELAEDDSVSLEELEEILEAILELAYEIYKKEKTEEAEKAFDEIVDLATEAAAKRDPRLAAYIATFGGSLIMEAEL
B20: GBRAPL2_0_7210 (protein)
chain: MEKILEEAKKLSVEEAAEYAVETVEELVKSGSLSPEELAELAKELLKVLIEKVKENGKEEDVEIADETIDRVREILRPVDPRLAAYVATEGYSELLELEE
B21: GBRAPL2_0_7211 (protein)
chain: MEEILEKAKKLSVEEAAKYAVETVKSLVESGSLSPEELAELATKLLKVLIEKVKKDGKEESVEIAVETADKIREILKPVDPNLAADVDTEALSEILELEE
B22: GBRAPL2_0_7212 (protein)
chain: MEEILEEISKLSIEEAAEKAIKLVKELVESKSLSTEELFELAKKLLEIIVEKVKEENKEESLEIARETADEIYEILKKVDPKEAAYVYTEIMEKILELEE
B23: GBRAPL2_0_7213 (protein)
chain: MEEFLKELKSLSIEEAAEKFVKKIEEMAKSGKYSLEEIEEIVEEMAKVLGEKVKKEKKEESLDIAAEAADKVREILEKIDPNLAAYAYSEIGAEIMEAAE
B24: GBRAPL2_0_7214 (protein)
chain: MEEFLEELKKLSIEEAAKKAVEKVREMAESGKYSLEEIEEFVEKMAEVLGEKIKKEKKEESLDIAAEAADEIRKILEKVDPRLAAYADSEIGAEIMEAEE
B25: GBRAPL2_0_7215 (protein)
chain: MEELVEEAKKLSVEEAAELFVKRVEELVESGKATREELEALVEAAAKVLGEKIKKNKNEEDLDIAAEAADRIREILAKVDPELAAYADSEIGAEIMEAFS
B26: GBRAPL2_0_7216 (protein)
chain: MEELVEEARKLSIEEAAKLFVEKVKELVESGKATDEELMELVEAGAKVLGEKLKKEKKEEGLDIAMKAADEIREILEKKDPNLAAYAYSEIGAEIMEAAS
B27: GBRAPL2_0_7217 (protein)
chain: MEELIEKAKELSVEEAAELFVEEVKRLVESGKATDEELMELVEKAAEVLEEKMKESKDEEDEDIALEAADRIREILAEKDPRLAAYAYSEIGAGIMEASS
B28: GBRAPL2_0_7218 (protein)
chain: MEELVEKARKLSVEEAAELFVEKVRELVESGKATDEELEALVEAAAEVLEEKIKKNKNEKDLDIAAEAADRIREILAKKDPRLAAFADSEIGAGIMEAAS
B29: GBRAPL2_0_7219 (protein)
chain: MEEKVEEMKKLSIKEAAEAAVKLIKEMVESGKYSLEEIAEAVEKLAEVLGEKLKKEKKEEAEDIALEAARKIREILAKRDPNLAAYAYSEIGAEIMEASS
B30: GBRAPL2_0_7220 (protein)
chain: MEEFVKEMLELSIKEAAEAAVKYIKELVESGKYSLEEIEEAVEKIAEVLGEKLKKEKKEEAEDIAMEAADEIRKILSEKDPNLAAYAYSEIGAEIMEAWS
B31: GBRAPL2_0_7221 (protein)
chain: MEKLVEEMKKLSVEEAAERFVKEIKEAVESGKYSLDEIAELIEAMAKVLGELLKKNKKEEDFDIAMKAADEVRKILEKVDPNLAAYAYSEIGAEIMEAEE
B32: GBRAPL2_0_7222 (protein)
chain: MEELKEEMLKLSIEEASEKAVKTIKEAVESGKYSLEEIAELIEEMAEVIGELLKKEKKEESVDIAIEAADKIREILEKVDPNLAAYAYSEIGAEIMEAEE

Molecular target: GABARAPL2, P60520
Sequence (P60520 whole entry, the tested form may be a part): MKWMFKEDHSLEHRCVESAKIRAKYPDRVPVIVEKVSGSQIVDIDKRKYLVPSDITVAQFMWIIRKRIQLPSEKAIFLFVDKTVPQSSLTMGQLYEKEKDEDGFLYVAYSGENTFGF
Assay: median log2 fold change of GCK-ALFA target abundance (FLAG IP / Myc IP barcode read proportion) (log2 ratio); each designed protein is fused to an ALFA-tag nanobody in HEK293 cells to bring the named protein to FLAG-tagged glucokinase (GCK); Myc marks an untargeted standard; higher = target protein stabilised (more abundant)
Conditions: target protein: 3xFLAG-MCP-GCK-ALFA reporter; HEK293 landing pad (RPLP)
Summary of the method: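 Binders fused to an ALFA nanobody were recombined as a library into HEK293 landing-pad cells, which were induced with 2 μg mL^−1 doxycycline and then transfected to express a FLAG-tagged target and a Myc-tagged standard. After 48 h, circular RNA barcodes recovered by anti-FLAG and anti-Myc immunoprecipitation of lysates were reverse transcribed, amplified and sequenced. Each binder's target abundance is the median log2 ratio of FLAG to Myc barcode read proportions, from barcodes present at ≥10^−7 in both replicates, binders carrying ≥3 barcodes per replicate, a 10^−6 pseudocount and pooled replicates.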

Row | Binder | median log2 fold change
1 | B1 | 0.23
2 | B2 | -0.305
3 | B3 | 0.33
4 | B4 | 0.238
5 | B5 | 0.163
6 | B6 | 0.192
7 | B7 | 0.245
8 | B8 | 0.104
9 | B9 | 0.196
10 | B10 | 0.104
11 | B11 | 0.0418
12 | B12 | 0.0999
13 | B13 | 0.0798
14 | B14 | 0.0789
15 | B15 | 0.126
16 | B16 | 0.12

Row | Binder | median log2 fold change
17 | B17 | -0.0647
18 | B18 | 0.152
19 | B19 | -0.227
20 | B20 | -0.00179
21 | B21 | 0.109
22 | B22 | 0.328
23 | B23 | -0.118
24 | B24 | 0.0795
25 | B25 | 0.0633
26 | B26 | 0.169
27 | B27 | -0.0345
28 | B28 | 0.21
29 | B29 | 0.00483
30 | B30 | -0.0156
31 | B31 | 0.0252
32 | B32 | 0.133
